Measurements from the supplement of paper PMC11732987, “Enantioselective OTUD7B fragment discovery through chemoproteomics screening and high-throughput optimisation” (Communications Chemistry, 2025).

Legend:
Test in all cases: log2 ratio of Biotin-Ahx-Ub-VS probe labelling (fragment/DMSO); higher = less target engagement (more negative = stronger competition), active = hit call of the paper (q ≤ 0.05, log2 ratio ≤ -1)
Settings in all cases: compound concentration: 200 uM; treatment time: 3 h
USP42 = target: T1, USP42 (UniProt Q9H9J4)
T1 sequence (whole entry): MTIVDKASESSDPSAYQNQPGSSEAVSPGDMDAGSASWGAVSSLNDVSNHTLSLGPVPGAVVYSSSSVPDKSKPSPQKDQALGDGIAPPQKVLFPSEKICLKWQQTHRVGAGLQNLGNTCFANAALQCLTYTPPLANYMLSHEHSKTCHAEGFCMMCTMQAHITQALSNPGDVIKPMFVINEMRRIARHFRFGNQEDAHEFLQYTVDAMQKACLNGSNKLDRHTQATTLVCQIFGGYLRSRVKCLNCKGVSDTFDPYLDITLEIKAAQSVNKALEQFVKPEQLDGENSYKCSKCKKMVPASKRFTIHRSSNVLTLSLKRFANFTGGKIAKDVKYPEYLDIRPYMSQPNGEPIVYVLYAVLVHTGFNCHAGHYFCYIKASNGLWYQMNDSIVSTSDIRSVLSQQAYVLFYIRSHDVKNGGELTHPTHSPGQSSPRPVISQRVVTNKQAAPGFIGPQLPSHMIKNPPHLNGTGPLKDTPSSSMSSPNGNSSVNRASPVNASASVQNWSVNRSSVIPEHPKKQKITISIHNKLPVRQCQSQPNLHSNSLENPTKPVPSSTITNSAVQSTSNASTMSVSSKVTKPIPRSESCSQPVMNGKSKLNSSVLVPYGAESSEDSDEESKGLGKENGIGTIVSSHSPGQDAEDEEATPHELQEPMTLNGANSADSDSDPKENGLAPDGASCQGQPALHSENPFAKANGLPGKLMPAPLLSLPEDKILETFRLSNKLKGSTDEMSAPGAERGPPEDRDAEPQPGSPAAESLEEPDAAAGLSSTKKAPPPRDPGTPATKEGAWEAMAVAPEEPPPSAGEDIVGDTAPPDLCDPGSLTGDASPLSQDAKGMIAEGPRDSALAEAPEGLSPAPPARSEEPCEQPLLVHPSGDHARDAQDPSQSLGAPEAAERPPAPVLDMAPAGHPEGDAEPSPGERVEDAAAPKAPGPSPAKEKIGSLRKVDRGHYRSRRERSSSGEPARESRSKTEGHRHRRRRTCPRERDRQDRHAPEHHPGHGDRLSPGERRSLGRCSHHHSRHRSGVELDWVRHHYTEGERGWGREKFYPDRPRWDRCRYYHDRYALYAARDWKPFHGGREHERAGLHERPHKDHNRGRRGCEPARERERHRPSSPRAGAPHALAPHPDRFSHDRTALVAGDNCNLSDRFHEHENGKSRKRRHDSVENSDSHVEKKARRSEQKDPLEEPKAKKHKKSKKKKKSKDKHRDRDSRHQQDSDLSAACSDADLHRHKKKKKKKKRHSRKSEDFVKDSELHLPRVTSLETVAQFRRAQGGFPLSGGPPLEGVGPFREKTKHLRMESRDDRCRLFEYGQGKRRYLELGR
In short: (§1)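 Fragment (200 µM) or vehicle was incubated for 3 h with triplicate HEK293T lysate samples of 495 µg, which were then treated with Biotin-Ahx-Ub-VS at 0.5 µM final for 1 h. Labelled DUBs were enriched on NeutrAvidin, digested with LysC and trypsin, and analysed by diaPASEF LC-MS/MS. Values are average log2 fragment/vehicle ratios from an unpaired t-test on global-median-normalised Spectronaut label-free quantities, using proteins with ≥2 unique peptides.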

USP46 = USP46 (UniProt P62068)
In short: as §1

USP47 = target: T2, USP47 (UniProt Q96K76)
T2 sequence (whole entry): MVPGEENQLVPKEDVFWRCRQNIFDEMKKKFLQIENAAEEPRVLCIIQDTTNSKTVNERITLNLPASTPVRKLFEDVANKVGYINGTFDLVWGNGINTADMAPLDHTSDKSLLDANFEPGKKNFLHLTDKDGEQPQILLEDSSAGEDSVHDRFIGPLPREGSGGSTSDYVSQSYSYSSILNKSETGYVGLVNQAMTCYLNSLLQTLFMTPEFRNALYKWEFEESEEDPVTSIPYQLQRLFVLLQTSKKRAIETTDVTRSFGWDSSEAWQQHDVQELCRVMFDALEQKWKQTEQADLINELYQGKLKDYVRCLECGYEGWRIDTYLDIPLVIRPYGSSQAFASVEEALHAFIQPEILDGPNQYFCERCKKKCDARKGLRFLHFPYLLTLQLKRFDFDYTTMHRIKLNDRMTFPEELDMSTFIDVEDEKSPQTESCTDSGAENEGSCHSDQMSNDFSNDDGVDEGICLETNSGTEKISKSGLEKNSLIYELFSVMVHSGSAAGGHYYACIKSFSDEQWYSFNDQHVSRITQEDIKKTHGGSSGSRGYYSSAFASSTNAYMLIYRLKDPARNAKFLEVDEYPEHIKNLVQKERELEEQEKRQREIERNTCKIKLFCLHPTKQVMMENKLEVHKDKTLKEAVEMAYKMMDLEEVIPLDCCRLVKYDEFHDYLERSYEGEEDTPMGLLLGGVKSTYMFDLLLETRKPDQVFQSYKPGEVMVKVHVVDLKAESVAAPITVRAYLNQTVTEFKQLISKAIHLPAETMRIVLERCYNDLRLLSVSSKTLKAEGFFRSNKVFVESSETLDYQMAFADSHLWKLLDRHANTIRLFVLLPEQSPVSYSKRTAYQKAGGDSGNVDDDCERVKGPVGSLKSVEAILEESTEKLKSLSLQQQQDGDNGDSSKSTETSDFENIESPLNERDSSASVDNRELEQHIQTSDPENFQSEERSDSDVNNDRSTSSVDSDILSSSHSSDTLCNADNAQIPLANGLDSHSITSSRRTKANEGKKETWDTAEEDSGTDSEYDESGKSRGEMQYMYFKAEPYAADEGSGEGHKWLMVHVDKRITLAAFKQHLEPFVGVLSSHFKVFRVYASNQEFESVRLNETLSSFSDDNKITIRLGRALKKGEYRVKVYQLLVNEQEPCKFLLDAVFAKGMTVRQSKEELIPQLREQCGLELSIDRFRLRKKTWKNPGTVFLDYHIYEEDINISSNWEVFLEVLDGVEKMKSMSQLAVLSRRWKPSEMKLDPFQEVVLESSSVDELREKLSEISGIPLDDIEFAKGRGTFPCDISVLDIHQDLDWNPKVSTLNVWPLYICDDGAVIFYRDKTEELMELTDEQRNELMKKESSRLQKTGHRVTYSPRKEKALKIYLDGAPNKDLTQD
In short: as §1

USP48 = target: T3, USP48 (UniProt Q86UV5)
T3 sequence (whole entry): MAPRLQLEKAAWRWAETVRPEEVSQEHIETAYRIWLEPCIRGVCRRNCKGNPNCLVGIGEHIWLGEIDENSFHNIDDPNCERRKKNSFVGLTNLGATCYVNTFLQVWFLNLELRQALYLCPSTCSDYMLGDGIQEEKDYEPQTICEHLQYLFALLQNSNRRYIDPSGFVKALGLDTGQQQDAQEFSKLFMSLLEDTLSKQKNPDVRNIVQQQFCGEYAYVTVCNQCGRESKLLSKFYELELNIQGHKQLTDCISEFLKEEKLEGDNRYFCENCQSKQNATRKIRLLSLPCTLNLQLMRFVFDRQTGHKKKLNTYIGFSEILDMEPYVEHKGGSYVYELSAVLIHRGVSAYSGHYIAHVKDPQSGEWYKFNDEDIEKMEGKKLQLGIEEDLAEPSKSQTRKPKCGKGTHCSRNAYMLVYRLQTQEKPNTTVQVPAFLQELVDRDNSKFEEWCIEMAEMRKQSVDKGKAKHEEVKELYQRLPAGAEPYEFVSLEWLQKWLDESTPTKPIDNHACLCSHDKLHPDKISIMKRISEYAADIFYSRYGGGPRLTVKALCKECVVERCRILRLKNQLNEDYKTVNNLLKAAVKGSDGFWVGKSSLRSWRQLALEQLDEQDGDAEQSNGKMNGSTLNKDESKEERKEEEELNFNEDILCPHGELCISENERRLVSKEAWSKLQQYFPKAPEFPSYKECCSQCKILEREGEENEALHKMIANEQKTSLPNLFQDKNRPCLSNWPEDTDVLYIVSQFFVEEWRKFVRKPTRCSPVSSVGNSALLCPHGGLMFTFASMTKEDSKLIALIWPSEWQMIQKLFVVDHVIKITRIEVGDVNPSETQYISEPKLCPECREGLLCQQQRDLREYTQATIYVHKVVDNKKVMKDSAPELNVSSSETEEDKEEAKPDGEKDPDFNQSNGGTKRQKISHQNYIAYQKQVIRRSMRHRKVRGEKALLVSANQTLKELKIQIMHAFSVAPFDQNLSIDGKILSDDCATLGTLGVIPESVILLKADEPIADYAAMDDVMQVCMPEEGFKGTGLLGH
In short: as §1

USP5 = target: T4, USP5 (UniProt P45974)
T4 sequence (whole entry): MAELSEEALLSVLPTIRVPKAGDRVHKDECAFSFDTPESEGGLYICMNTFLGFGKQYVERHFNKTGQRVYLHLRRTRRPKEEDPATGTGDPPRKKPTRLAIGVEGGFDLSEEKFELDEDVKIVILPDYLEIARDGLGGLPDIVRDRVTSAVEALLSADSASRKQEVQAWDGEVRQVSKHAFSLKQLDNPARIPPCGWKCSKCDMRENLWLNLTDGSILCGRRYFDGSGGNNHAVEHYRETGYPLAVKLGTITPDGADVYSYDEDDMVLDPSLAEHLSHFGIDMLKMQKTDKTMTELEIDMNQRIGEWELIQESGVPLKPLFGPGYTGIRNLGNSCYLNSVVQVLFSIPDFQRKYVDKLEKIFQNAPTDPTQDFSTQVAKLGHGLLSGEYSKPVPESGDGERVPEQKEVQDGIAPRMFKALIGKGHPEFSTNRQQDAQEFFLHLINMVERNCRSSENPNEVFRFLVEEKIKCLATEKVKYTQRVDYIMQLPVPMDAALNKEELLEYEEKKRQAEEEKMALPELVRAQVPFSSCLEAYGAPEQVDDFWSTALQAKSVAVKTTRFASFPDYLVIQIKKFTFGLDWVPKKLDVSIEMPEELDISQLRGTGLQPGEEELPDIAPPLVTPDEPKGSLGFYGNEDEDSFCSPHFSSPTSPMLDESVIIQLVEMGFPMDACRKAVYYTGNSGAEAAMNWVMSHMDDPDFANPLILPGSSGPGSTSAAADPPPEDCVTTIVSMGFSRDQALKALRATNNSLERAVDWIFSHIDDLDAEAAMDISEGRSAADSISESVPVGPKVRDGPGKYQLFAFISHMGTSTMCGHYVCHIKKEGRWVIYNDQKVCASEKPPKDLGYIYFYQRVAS
In short: as §1

USP54 = USP54 (UniProt Q70EL1)
In short: as §1

USP7 = USP7 (UniProt Q93009)
In short: as §1

USP8 = target: T5, USP8 (UniProt P40818)
T5 sequence (whole entry): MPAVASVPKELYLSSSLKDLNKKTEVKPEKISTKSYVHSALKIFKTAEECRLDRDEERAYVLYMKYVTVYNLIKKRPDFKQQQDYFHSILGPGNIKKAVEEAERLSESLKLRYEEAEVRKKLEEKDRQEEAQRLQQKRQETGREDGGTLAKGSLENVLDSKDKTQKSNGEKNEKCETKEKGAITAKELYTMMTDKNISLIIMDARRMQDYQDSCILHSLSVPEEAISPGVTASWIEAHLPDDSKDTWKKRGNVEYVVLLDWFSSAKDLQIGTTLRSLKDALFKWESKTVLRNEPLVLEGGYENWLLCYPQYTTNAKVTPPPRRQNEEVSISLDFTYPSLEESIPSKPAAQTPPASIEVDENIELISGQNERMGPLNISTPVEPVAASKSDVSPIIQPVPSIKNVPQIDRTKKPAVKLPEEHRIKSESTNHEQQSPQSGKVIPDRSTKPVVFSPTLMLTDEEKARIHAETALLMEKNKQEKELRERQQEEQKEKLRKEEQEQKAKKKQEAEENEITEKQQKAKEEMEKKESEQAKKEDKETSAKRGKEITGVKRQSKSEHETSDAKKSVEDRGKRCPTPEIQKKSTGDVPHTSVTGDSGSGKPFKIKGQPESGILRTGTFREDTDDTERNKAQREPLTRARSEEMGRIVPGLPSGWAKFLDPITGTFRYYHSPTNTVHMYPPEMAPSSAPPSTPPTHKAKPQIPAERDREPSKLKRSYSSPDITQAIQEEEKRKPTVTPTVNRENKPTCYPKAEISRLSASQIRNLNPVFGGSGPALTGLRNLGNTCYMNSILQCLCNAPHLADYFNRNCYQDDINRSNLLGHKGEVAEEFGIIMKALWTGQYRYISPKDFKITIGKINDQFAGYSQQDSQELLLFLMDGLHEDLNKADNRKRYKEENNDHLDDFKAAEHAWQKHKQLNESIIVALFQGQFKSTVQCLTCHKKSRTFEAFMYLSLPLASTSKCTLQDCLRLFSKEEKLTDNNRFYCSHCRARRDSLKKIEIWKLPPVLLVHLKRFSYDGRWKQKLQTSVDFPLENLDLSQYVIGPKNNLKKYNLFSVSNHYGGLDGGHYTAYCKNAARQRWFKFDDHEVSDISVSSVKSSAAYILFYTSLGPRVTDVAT
In short: as §1

Measured: log2 ratio of Biotin-Ahx-Ub-VS probe labelling

Chain of USP54 (Q70EL1 whole entry): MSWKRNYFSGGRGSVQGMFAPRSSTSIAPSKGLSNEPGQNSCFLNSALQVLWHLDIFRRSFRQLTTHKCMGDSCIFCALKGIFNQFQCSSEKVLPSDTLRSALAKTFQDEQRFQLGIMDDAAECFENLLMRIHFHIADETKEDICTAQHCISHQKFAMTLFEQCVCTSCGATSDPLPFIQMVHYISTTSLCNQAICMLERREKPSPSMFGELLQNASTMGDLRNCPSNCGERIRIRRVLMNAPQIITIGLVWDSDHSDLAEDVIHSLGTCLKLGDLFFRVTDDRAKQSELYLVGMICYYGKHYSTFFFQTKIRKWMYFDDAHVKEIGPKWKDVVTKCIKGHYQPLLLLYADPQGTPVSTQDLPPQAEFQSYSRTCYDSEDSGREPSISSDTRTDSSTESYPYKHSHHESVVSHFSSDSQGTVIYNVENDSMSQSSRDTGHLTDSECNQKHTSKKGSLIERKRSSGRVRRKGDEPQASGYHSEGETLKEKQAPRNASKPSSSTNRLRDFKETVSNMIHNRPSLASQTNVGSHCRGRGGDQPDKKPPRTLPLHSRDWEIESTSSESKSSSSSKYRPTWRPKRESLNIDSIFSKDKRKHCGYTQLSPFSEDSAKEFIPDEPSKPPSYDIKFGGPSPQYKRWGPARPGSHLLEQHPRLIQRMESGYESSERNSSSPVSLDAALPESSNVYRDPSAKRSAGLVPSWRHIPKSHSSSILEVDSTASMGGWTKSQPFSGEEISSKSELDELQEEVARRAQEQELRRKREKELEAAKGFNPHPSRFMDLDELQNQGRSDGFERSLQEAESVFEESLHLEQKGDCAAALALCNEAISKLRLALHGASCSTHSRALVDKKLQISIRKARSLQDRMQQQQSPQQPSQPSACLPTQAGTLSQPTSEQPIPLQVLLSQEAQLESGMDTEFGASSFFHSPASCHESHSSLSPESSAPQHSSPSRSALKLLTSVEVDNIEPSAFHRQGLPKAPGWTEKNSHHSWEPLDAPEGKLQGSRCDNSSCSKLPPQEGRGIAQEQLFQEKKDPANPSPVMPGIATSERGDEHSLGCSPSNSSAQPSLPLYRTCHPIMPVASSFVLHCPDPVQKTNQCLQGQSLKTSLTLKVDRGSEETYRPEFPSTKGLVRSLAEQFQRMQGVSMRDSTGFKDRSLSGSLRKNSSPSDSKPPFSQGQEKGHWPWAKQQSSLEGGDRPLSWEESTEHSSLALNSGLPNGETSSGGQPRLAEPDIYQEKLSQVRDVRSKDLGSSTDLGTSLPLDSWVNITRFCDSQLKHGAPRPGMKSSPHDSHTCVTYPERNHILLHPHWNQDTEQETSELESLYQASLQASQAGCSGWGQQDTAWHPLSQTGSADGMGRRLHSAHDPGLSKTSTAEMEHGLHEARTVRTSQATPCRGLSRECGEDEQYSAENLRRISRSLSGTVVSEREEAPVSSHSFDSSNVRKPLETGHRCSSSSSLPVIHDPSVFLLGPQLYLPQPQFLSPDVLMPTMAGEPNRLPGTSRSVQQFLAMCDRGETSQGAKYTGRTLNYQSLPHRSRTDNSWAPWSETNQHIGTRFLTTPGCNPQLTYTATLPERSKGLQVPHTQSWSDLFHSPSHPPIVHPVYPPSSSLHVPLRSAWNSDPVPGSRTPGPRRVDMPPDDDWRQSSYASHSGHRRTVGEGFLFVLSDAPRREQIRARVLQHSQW
Chain of USP46 (P62068 whole entry): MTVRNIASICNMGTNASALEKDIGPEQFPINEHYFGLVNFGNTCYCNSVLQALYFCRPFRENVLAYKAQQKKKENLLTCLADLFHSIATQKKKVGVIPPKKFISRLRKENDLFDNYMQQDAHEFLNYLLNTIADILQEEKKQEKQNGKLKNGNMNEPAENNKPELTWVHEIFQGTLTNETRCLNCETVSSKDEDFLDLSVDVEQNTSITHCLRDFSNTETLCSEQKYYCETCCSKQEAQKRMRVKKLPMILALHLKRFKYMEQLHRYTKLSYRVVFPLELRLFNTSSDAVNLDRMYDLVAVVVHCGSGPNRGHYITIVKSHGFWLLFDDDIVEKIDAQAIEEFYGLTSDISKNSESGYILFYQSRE
Chain of USP7 (Q93009 whole entry, looked up): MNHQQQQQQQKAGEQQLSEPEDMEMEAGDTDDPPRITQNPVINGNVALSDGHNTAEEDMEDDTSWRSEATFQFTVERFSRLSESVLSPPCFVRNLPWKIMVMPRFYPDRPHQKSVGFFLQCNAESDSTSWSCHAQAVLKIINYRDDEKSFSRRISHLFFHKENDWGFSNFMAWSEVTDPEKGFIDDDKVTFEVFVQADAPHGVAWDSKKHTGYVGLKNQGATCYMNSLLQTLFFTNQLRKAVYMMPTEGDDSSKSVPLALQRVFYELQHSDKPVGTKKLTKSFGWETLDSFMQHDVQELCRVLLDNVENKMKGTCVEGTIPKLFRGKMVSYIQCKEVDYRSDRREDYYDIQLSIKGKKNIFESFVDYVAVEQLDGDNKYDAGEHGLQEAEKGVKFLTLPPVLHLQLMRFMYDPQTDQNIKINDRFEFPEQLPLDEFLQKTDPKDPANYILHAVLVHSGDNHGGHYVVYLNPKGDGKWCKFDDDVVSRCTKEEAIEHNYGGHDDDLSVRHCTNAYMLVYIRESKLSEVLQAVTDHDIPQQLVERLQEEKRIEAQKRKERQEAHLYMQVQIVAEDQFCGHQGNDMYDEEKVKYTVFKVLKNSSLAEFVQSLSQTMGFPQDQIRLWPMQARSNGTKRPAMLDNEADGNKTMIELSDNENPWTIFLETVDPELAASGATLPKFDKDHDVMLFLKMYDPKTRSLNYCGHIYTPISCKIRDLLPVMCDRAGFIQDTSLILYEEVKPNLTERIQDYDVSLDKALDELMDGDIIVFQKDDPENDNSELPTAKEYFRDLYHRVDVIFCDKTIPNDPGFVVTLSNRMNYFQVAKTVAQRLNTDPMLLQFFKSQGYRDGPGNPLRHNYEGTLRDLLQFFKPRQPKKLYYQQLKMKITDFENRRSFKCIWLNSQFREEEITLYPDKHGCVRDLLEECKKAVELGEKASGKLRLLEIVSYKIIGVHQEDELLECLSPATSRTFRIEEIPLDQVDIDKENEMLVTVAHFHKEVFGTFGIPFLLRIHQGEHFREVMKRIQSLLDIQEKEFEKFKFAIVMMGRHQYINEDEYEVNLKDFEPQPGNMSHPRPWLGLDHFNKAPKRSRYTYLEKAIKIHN

CC(c1ccccc1)N(C)C(=O)CCl (stereo not drawn)
inactive: USP42 -0.0241 | USP46 -0.161 | USP47 0.0295 | USP48 -0.407 | USP5 0.359 | USP54 0.0889 | USP7 -0.735 | USP8 -0.0666
